High-throughput results: PubChem, National Center for Advancing Translational Sciences (NCATS)
This excerpt belongs to a sample that is enriched for hits.
AmpC detergent: blocks E. coli AmpC beta-lactamase in detergent assay. P00811. AmpC hydrolysis of nitrocefin, absorbance 480 nm, 0.01% Triton. Potency, µM (doses to about 114 µM), hits mostly inhibitors. 370,000 tested, 0.041% active; also: nearly all actives have a fitted effect of over 25% in size
Target sequence (P00811 whole entry, looked up): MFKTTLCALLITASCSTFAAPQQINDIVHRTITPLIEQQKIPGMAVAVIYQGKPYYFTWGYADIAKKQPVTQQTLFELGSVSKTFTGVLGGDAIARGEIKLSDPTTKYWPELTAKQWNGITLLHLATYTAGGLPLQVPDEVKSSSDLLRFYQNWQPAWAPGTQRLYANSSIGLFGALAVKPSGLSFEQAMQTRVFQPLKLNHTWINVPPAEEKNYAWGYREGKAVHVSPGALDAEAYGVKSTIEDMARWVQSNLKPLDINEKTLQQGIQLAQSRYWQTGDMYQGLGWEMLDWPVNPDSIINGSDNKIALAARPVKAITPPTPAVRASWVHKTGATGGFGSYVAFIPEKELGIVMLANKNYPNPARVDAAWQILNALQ
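AmpC (5.3 nM in the dispensed reagent) in 20 mM phosphate pH 7.0 with 0.01% (detergent screen) or 0.0001% Triton X-100 was preincubated with compounds for 15 min at room temperature. Nitrocefin was then added from an 800 uM solution, and hydrolysis was followed at 480 nm.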
AmpC no deterg: blocks E. coli AmpC beta-lactamase in detergent-free assay; P00811; AID 485341; AmpC nitrocefin hydrolysis, absorbance 480 nm, 0.0001% Triton; 330,000 tested, 0.52% active; Potency, µM (series often up to 57.1 µM), most hits filed as inhibitors; also: nearly all actives have a fitted effect of over 20% in size
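AmpC (5.3 nM in the dispensed reagent) in 20 mM phosphate pH 7.0 with 0.01% (detergent screen) or 0.0001% Triton X-100 was preincubated with compounds for 15 min at room temperature. Nitrocefin was then added from an 800 uM solution, and hydrolysis was followed at 480 nm.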
CHX counter: counter-screen hit for Shiga toxin inhibitors, cycloheximide. cell reporter, cycloheximide protein synthesis inhibition counterscreen. max response, %. 300,000 tested, 12% active. AID 2314; in the data active = max response mostly above about 13%, no sharp cut-off; inactive = mostly below about 14%; also: read at 38.3 µM for the half of the compounds with a filed dose
Shiga toxin inh: Shiga toxin inhibition | inhibition, % at 38.7 µM | AID 2315 | 290,000 tested, 9.2% active | Vero cells, Shiga toxin protein synthesis inhibition reporter; in the data active = inhibition mostly above about 28%, no sharp cut-off; inactive = mostly below about 43%
NS1 function inh: influenza NS1 inhibition | Potency, µM (highest dose often 46.1 µM) | 270,000 tested, 0.4% active | AID 2326; calls by dose curve; also: actives are rising curves; nearly all actives have a fitted effect of over 50% in size
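Read-out: OD600 growth recovery of NS1-expressing budding yeast. Cells grown overnight at 30C in -URA glucose medium, washed, resuspended and diluted 1:100 in 2% galactose assay medium, pH 6.0. Same strain lacking NS1 served as positive control.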
Hits are given with their value; - = inactive; ? = inconclusive; . = not tested or not shown; [ ] = remark or other dose. Unless noted, calls follow the shape of the dose curve; as a rule, active = well fitted curve in the direction sought with a large enough effect; inconclusive = small, poorly fitted or top-dose-only effect, or another doubt; inactive = no such curve, though single readings can be large; an effect the other way counts as inactive or inconclusive.

SMILES	AmpC detergent	AmpC no deterg	CHX counter	Shiga toxin inh	NS1 function inh
CCCC(C)NC(=O)c1cccc(Oc2ccccc2)c1 (stereo unspecified)	-	-	23	60	.
Cc1cc2ncn(CCOc3ccccc3)c2cc1C	?	-	51	102	-
Cc1ccc(NC(=S)N2CCCCC2CO)cc1C (stereo unspecified)	-	-	15	-	-
CCOc1ccc(/C=C/c2nc(C#N)c(N3CCN(c4ccc(OC)cc4)CC3)o2)cc1	-	.	.	.	.
Cc1ccc(-n2nc3c(=O)n(CC(=O)NCCc4ccccc4C)nc(C)c3c2C)cc1	-	-	-	-	-
O=C(COC(=O)CCc1c[nH]c2ccccc12)NC(c1ccccc1)c1ccccc1	-	-	-	-	-
CCn1nnc(NC(=O)c2ccc(-c3ccccc3[N+](=O)[O-])o2)n1	-	-	17	-	-
O=c1cc(-c2ccc(Br)cc2)[nH][nH]1	-	-	-	-	-
CCOC(=O)c1c(S(=O)(=O)N2CCC(C(=O)NCc3ccc(F)cc3)CC2)c(C)n(C)c1C	-	.	.	.	.
CN(Cc1ccccn1)C(=O)c1ccc2nc(Cc3cccc(Cl)c3)oc2c1	-	-	-	-	-
CC(C)NC(=O)c1ccc(CSCc2ccccc2Cl)o1	-	-	26.5	-	-
S=C(Nc1ccccn1)Nc1ccccc1Cl	-	-	34.9	71.9	-
Cc1ccc(S(=O)(=O)N2CCN(Cc3ccco3)CC2)c(C)c1	-	-	-	-	-
N#C/C(=C\C=C\c1ccccc1)c1nc(-c2ccc3c(c2)OCO3)cs1	-	-	-	-	-
N#Cc1c(N2CCCC2)nsc1-c1ccccc1	-	-	52.1	102.2	-
O=C(CCc1ccccc1)Nc1ccccc1	-	-	-	-	-
COC(=O)CN1C(=O)c2cccc3cccc1c23	-	-	-	-	-
O=C(O)c1cccc(-n2cccc2/C=C2/NC(=O)N(c3cccc(Cl)c3)C2=O)c1	-	-	-	-	-
O=C(COC(=O)/C=C/c1ccc(Cl)cc1)NCCc1ccccc1	-	-	-	-	-
CCOC(=O)CSc1nc2cc(C)ccc2cc1C#N	-	-	41	100	-
CC(=O)c1sc(NCc2ccc(C)cc2)nc1C	-	-	42.9	102.9	-
O=C1c2ccccc2C(=O)N1OS(=O)(=O)c1ccccc1	44.7µM	-	-	-	-
Cc1ccc(-c2nc(C)c(C(=O)O)s2)cc1	-	-	21	-	-
O=C(Nc1ccccc1-c1ccccc1)c1cnccn1	?	-	14	-	-
O=C(Nc1ccc(-c2nc3cc(Cl)ccc3o2)cc1)C1CCCO1 (stereo unspecified)	-	-	29.7	69.6	-[9.22 µM]
SMILES	AmpC detergent	AmpC no deterg	CHX counter	Shiga toxin inh	NS1 function inh
O=C(Nc1ccccc1Cl)Nc1cccnc1Cl	-	-	-	-	.
CN(C)c1ccc(CNc2nc(-c3ccco3)nn2C(=O)c2cccc([N+](=O)[O-])c2)cc1	-	.	.	.	.
COc1ccc2c(c1)CC(C(=O)N1CCC(C(N)=O)CC1)CO2 (stereo unspecified)	-	.	.	.	.
Cc1nc(C(=O)Nc2ccccc2)sc1C(=O)Nc1ccccc1	-	-	40.1	78.6	-
N/C(=N\OC(=O)CSc1ccccc1)c1ccncc1	-	-	47.0	78.6	-
CCCC(=O)Nc1cc(-c2nc3cccnc3s2)ccc1C	-	.	.	.	.
CC(C)CCNC(=O)C1CC(c2cccc(F)c2)=NO1 (stereo unspecified)	-	-	-	-	-
